# Bioassay records as filed in PubChem BioAssay.
# Rows were chosen to be rich in hits. Some 11% of all compounds tested hit in one or more screens of this group.
# NS1 function inh – influenza NS1 inhibition; Potency, µM (series often up to 46.1 µM); hit rate 0.4% among 270,000; AID 2326; calls by dose curve; also: actives are rising curves; nearly all actives have a fitted effect of over 50% in size
#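 A cell-based growth assay was used: compounds that relieve NS1-induced slow growth of budding yeast raise OD600. Assay medium was yeast nitrogen base with ammonium sulphate and -URA supplement, pH 6.0, with 2% galactose.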
# AMA1 RON2 block – inhibitors of Plasmodium falciparum AMA1-RON2 interaction | AlphaScreen AMA1-biotinylated RON2 peptide binding | Potency, µM (titrated, usually from 58.2 µM), usual class: inhibitors | hit rate 0.2% among 360,000; also: nearly all actives have a fitted effect of over 45% in size
#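 AMA1 (3D7) with his tag at 25 nM final met compounds first, then biotinylated RON2 peptide at 25 nM; detection used donor plus acceptor beads, 10 µg/mL apiece, read by AlphaScreen after 30 min at room temperature.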
# Pf growth 96h – inhibits malaria parasite growth, 96 h. hit rate 6.9% among 320,000. Potency, µM (top dose mostly 28.7 µM), most hits filed as inhibitors. P. falciparum luciferase reporter growth, 96 h
#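 P. falciparum expressing integrated firefly luciferase grown in erythrocytes (2% hematocrit, 0.05% parasitemia final) with compounds for 96 hours at 37 C, 5% CO2. Growth inhibition read as loss of luminescence after adding luciferase detection reagent.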
# Pf growth 48h – P. falciparum growth inhibition at 48 hours (one generation). Potency, µM (series often up to 28.7 µM), usual class: inhibitors. hit rate 5.9% among 310,000. P. falciparum luciferase growth in erythrocytes, 48 h
#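 Firefly luciferase activity from engineered P. falciparum reports growth; inhibitors lower the luminescent signal. Cultures contained 2% hematocrit erythrocytes at 0.1% final parasitemia.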
# Sm TGR block – S. mansoni TGR enzyme inhibition. Q962Y6. purified TGR, DTNB reduction, TNB absorbance 405 nm. Potency, µM (doses to about 114 µM), hits mostly inhibitors. hit rate 3% among 360,000; also: nearly all actives have a fitted effect of over 60% in size
#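 Kinetic colorimetric format: TGR-catalysed, NADPH-driven DTNB reduction monitored via TNB absorbance. Enzyme dispensed at 20 nM; compound exposure 15 min at room temperature before reaction start.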
# Hits are given with their value; – = inactive; ? = inconclusive; · = not tested or not shown; [ ] = dose if it differs, or a comment. Unless noted, calls follow the shape of the dose curve; as a rule, active = well fitted curve in the direction sought with a large enough effect; inconclusive = small, poorly fitted or top-dose-only effect, or another doubt; inactive = no such curve, though single readings can be large; an effect the other way counts as inactive or inconclusive.
SMILES,NS1 function inh,AMA1 RON2 block,Pf growth 96h,Pf growth 48h,Sm TGR block
COc1ccc(-c2nc3c4ccccc4n(CC(=O)N4CCN(c5ccccc5F)CC4)c(=O)n3n2)cc1,·,·,·,·,–
CS(=O)(=O)Nc1nnc(SCC(=O)N(c2ccccc2)c2ccccc2)s1,–,–[2.32 µM],2.6µM,–,–
CCOc1ccccc1N1CCN(C(=O)c2ccccc2)CC1,–,–,–,–,–
Oc1c(C(c2ccccn2)N2CCCCC2)cc(Cl)c2cccnc12 (stereo unspecified),·,–,?,?,3.55µM
Cc1ccc(S(=O)(=O)N2[C@@H](c3ccccc3F)C(C(=O)O)=CC[C@H]2c2cccc(C)c2)cc1,·,–,–,?,–
O=C(/C=C/c1ccco1)N1CCN(S(=O)(=O)/C=C/c2ccccc2)CC1,?,–,?,?,13µM
Oc1ccc(N=Cc2cc(Br)c(N3CCOCC3)o2)cc1,–,–,–,–,18µM
Cc1ccc(CNC(=O)CN2N=C(c3ccc(C)cc3)CCC2=O)cc1,·,·,·,·,–
O=C(Nc1ccc(C(=O)N2CCOCC2)cc1)C1CCC1,·,–,·,·,·
COC(=O)c1ccc(NC(=O)C(=O)N2CCN(C(=S)Nc3ccc(C)cc3)CC2)cc1,–,–,0.37µM,–,–
Cc1ccc(-c2nc(CN(C)Cc3cccc4cnccc34)c(C)o2)s1,–,–,13µM,?,?
COc1ccccc1S(=O)(=O)Cc1ccc(C(=O)NCc2ccco2)o1,–,–,–,–,–
CCC(C)[C@H]1CNC(=O)C(=O)N1CC(C)(C)C (stereo partly specified),·,–,·,·,·
CC(C(=O)O)n1ncc2ccccc2c1=O (stereo unspecified),–,–,–,2.62µM,–
C=C(C)COc1ccc(-c2ncnc(C(F)(F)F)c2-c2ccccc2)c(O)c1,–,–,1.7µM,1.7µM,–
Cc1cccc(C(=O)Nc2ccc(C(=O)N/N=C/c3ccco3)cc2)c1,·,–,·,·,·
Cc1ccc(-c2csc(NC(=O)c3ccc(-c4ccccc4)cc3)n2)o1,–,–,?,?,10µM
COC(=O)C/C=C/[C@@H](C)[C@@H](/C=N/OC[C@@H](C)[C@H](OCc1ccccc1)C(C)C)NS(=O)(=O)c1ccc(C)cc1,–,·,9.28µM,13.1µM,–
CC(=O)c1ccc(NC(=O)C2CC(=O)N(C(C)C)C2)cc1 (stereo unspecified),–,–,–,–,–
COc1ccc(CCNC(=O)C2CCN(C(=O)c3ccc(Cl)cc3)CC2)cc1OC,–,–,–,–,–
CSc1nc(-c2ccco2)nn1C(=O)c1ccccc1,–,–,–,?,16µM
Cc1ccnc(NCc2cc(Cl)ccc2O)c1,·,–,·,·,·
Clc1ccc2c(NCc3ccccc3)ccnc2c1,–,–,?,?,–
Cc1cccc(-n2c(C)c(-c3ccccc3)[nH]c2=S)c1,–,–,9.3µM,?,–
COc1ccc(NC(=O)CSc2cn(CCNC(=O)c3c(F)cccc3F)c3ccccc23)cc1,·,·,·,·,–
SMILES,NS1 function inh,AMA1 RON2 block,Pf growth 96h,Pf growth 48h,Sm TGR block
COC(=O)c1cc(OC)c(OC)cc1NC(=S)Nc1cc(Cl)ccc1OC,–,–,?,–,–
COc1ccc(CN(C(=O)c2snc(C(N)=O)c2N)C(C(=O)NC2CCCC2)c2cc(OC)ccc2OC)cc1 (stereo unspecified),–,–,2.1µM,10µM,–
C=CCn1c(CCC(=O)O)ccc1-c1ccc(OC)cc1,–,–,–,–,45µM
CCn1ccnc1CN(C)Cc1cn[nH]c1-c1ccc(F)cc1F,–,–,12µM,–,–
CC1(C(=O)NS(=O)(=O)c2ccc(F)cc2F)CCN1C(=O)C1(c2ccc(Cl)cc2)CCC1 (stereo unspecified),·,–,·,·,·
N=c1c(C(=O)NC2CCCCC2)cc2c(=O)n3ccccc3nc2n1CC1CCCO1 (stereo unspecified),–,–,?,?,–
C=CCNC(=O)c1cc2c(=O)n3cc(C)ccc3nc2nc1NCC1CCCO1 (stereo unspecified),–,·,4.1µM,–,–
C=C(NC(=O)C(=C)NC(=O)c1csc(C2=NC3c4csc(n4)C4NC(=O)c5csc(n5)C([C@@](C)(O)C(C)O)NC(=O)C5CSC(=N5)/C(=C\C)NC(=O)C(C(C)O)NC(=O)c5csc(n5)[C@]3(CC2)NC(=O)C(C)NC(=O)C(=C)NC(=O)C(C)NC(=O)C(C(C)CC)NC2C=Cc3c(C(C)O)cc(nc3C2O)C(=O)OC4C)n1)C(N)=O (stereo partly specified),·,·,0.738µM,0.828µM,–
COc1ccc(OC)c(NC(=O)[C@@]2(CC(=O)O)CC(/C=C/c3ccccc3)=NO2)c1,–,–,–,–,?
C=C(C)COc1ccc(-c2nc(N)nc(C(F)(F)F)c2-c2ccc(OC)cc2)c(O)c1,–,–,2.1µM,2.9µM,–
